Measured values as given in ChEMBL document CHEMBL1201862, “PubChem BioAssay data set” (2004).
Out of some 57,000 sequences screened, about 4,300 (7.5%) were called active. No stated cut-off is given here; in the data, active = GI50 up to about 1.1 µM and inactive = higher. Not all results are given here. Measured potencies and affinities stand elsewhere.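 Values below derive from 48-hour exposures of cells grown in 96-well plates, with endpoints linearly interpolated between the two concentrations bracketing the appropriate inhibition level. GI50 = concentration required for 50% inhibition of growth.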

The substances below were run on HT-29 (assay: NCI tumour cell line growth inhibition, 48 h).
For “cis-Bis[[(trimethylsilyl)methyl]amino]tetrachloroplatinum(IV), CHEMBL2146191”, the GI50 was 4.11 µM. “[Bis(aminomethyl)pentamethylenesilane]tetrachloropaltinum(IV), CHEMBL2146204” showed a GI50 of 1.57 µM. In the case of “[Bis(aminomethyl)tetramethylenesilane]tetrachloropaltinum(IV), CHEMBL2146189”, the GI50 is reported as 4.9 µM. Work on “[Bis(aminomethyl)pentamethylenesilane]dichloropaltinum(II), CHEMBL2146202” yielded a GI50 of 3.19 µM. CISPLATIN, CHEMBL11359 showed a GI50 of 7.93 µM. In the case of “[Bis(aminomethyl)dimethylsilane]dichloroplatinum (II), CHEMBL2146201”, the GI50 is reported as 18.1 µM. “[Bis(aminomethyl)dimethylsilane]tetrachloroplatinum(IV), CHEMBL2146190” gave a GI50 of 5.28 µM. “[Bis(aminomethyl)ethylmethylsilane]tetrachloroplatinum(IV), CHEMBL2146192” showed a GI50 of 1.57 µM. For “mu-(1,7-nanodiamine-N,N')bis-(cis-aminedichloroplatimum (II)), CHEMBL2146215”, the GI50 was 42.7 µM. Work on “[Bis(aminomethyl)tetramethylenesilane]dichloropaltinum(II), CHEMBL2146205” yielded a GI50 of 16.2 µM. Substance “[Bis(aminomethyl)diethylsilane]tetrachloroplatinum(IV), CHEMBL2146203” has a GI50 of 2.06 µM.
